The results in this text go back to PubChem BioAssay AID2685 (National Center for Advancing Translational Sciences (NCATS), 2010).

Screen size: about 320,000 compounds; about 2,100 (0.66%) were called active. Inconclusive results (about 53%) are left out. Calls come from the whole dose curve; as a rule, active = well fitted inhibition curve with a large enough effect in the signal ratio, with a control signal flat (not every such curve was filed as active); inconclusive = small, poorly fitted or top-dose-only effect, or effect the other way, or a change in a side signal; inactive = flat fitted curve, though single readings scatter; the % refers to the signal ratio. Only a selection was taken, and actives are over-represented in it overall.
Potency is the fitted concentration of half-maximal effect.

The assay is described as follows: qHTS Assay for Lipid Storage Modulators in Drosophila S3 Cells.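 For cell number change: cells counted by Cell Tracker Red CMTPX staining in the red channel.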 The conditions noted are these: BODIPY lipid droplet fluorescence, 18-24 h, cells fed with added oleic acid; cell number change: measured here: cell count max response; series mostly up to 46.1 µM. The gist of the method:
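Drosophila S3 cells loaded with oleic acid (400 uM, as added) and compounds at several concentrations; lipid droplets imaged by 488-nm laser-scanning cytometry, 500–530 nm intensity and object ratio to cell channel. Percent activity normalized to 20 uM Triacsin C.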
A general note: In qHTS, concentration-response curves come from the screen itself.
For `C=CCn1c(SCc2ccc3c(c2)OCO3)nc2scc(-c3ccco3)c2c1=O`, the Potency entry was “inactive” and the cell number change worked out at -2.61%.
On the same counts, the results for `Cc1cc(C)cc(C(=O)Oc2cc(C)[nH]c(=O)c2[N+](=O)[O-])c1` are “inactive” and -7.31%.
On the same counts, the results for `COc1cc(/C=N/NC(=O)c2ccc3nc[nH]c3c2)ccc1O` are “inactive” and 8.7%.
On to `Cc1ccc(NC(=O)CS(=O)CC(=O)NCCCc2ccccc2)cc1Cl` (configuration not stated), for which the Potency entry is “inactive”.
Regarding `CCCCN1C(=O)C(=O)N(CC(=O)Nc2cc(OCC)c(N3CCOCC3)cc2OCC)C1=O`, the Potency result is “inactive” and the cell number change is -17.5%.
The like results for `C/C(=N\NC(=O)c1cccc([N+](=O)[O-])c1)c1cccc(NC(=O)C2CC2)c1` were, in that order, “inactive” and -1.94%.
As for `COC(=O)C1CSc2[nH]c(=O)sc2C1c1ccc(OC)c(OC)c1` (configuration not stated), the Potency result was “inactive” and the cell number change amounted to -7%.
On the same counts, the results for `COc1ccc(-c2n[nH]c(=S)n2N)c(OC)c1` are “inactive” and -28.8%.
The like results for `CCOC(=O)c1csc(NC(=O)C(C)(C)C)n1` were, in that order, “inactive” and -3.51%.
The like results for `COc1ccc(N(CC(=O)Nc2ccc(C)c(C)c2)S(=O)(=O)c2c(C)n[nH]c2C)cc1` were, in that order, “inactive” and 4.08%.
For `COc1ccc(CNS(=O)(=O)c2ccc3c(c2)N(C(C)=O)CC(C)S3)cc1` (configuration not stated), the Potency result was “inactive” and the cell number change came out at -3.12%.
The like results for `COCCn1c(=O)[nH]c2cc(C(=O)N3CCN(c4ccccc4F)CC3)ccc2c1=O` were, in that order, 11.6 µM (active) and -14.1%.
The like results for `CCC(C)(C)n1nnnc1C(c1ccc(N(C)C)cc1)N1CCN(C2CCCCC2)CC1` (configuration not stated) were, in that order, “inactive” and 1.78%.
On the same counts, the results for `Cc1cc(OCCCn2cnc3ccccc3c2=O)ccc1[N+](=O)[O-]` are “inactive” and 0.141%.
For `COc1ccc(C(=O)NCc2nnc(SCC(=O)N3CCCC3)o2)cc1`, the Potency entry was “inactive”.
On to `CN(C)S(=O)(=O)c1cccc(C(=O)NCCOC(=O)c2cc(F)c(F)cc2Cl)c1`, for which the Potency entry is “inactive” and the cell number change was 5.13%.
The like results for `CC(=O)NCCOC(=O)Nc1ccncc1` were, in that order, 18.4 µM (active) and -23.8%.
On the same counts, the results for `COc1ccc(-c2noc(CCC(=O)NCc3cccnc3)n2)cc1OC` are “inactive” and -15.7%.
In the case of `COc1ccccc1CNC(=O)[C@@H]1CCCN1S(=O)(=O)c1ccc(Cl)cc1`, the Potency result was “inactive” and the cell number change is -7.14%.
Consider `CNC(=S)N(CCCn1ccnc1)Cc1c(F)cccc1Cl`, for which the Potency was 3.26 µM (active) and the cell number change is 21.2%.
On the same counts, the results for `COc1ccc(NC(=O)C2CCCN(C(=O)Nc3ccc(OC)cc3)C2)cc1` (configuration not stated) are 1.03 µM (active) and 16.7%.
On the same counts, the results for `O=c1[nH]c(=O)n(Cc2ccc(Oc3ccccc3)cc2)cc1Br` are 18.4 µM (active) and 18.3%.
The like results for `Cc1cccc(NC(=S)NC2CCCC2)c1` were, in that order, “inactive” and 10.6%.
For `COc1cc(/C=C2\SC(=S)N(CCC(=O)Nc3ccccc3O)C2=O)cc(OC)c1OC`, the Potency entry is “inactive”.
Consider `CCCN(CC(=O)Nc1ccccc1OC)C(=O)Cc1ccccc1F`, for which the Potency entry is “inactive” and the cell number change is 20.6%.
The like results for `O=C(O)CCN=CC1=C(O)CC(c2ccccc2)CC1=O` (configuration not stated) were, in that order, 1.03 µM (active) and 15.8%.
The like results for `CCCn1c(N)c(C(=O)CN(C)CC(=O)Nc2c(Cl)cccc2Cl)c(=O)[nH]c1=O` were, in that order, “inactive” and -5.76%.
On the same counts, the results for `C[n+]1ccccc1/C=C1\Sc2ccccc2N1CCO` are “inactive” and -1.06%.
Take `O=C(Oc1ccccc1)c1ccccc1OS(=O)(=O)c1ccccc1`: the Potency is 0.517 µM (active).
Consider `Cc1ccc(C(=O)N2CCN(c3ccc(NC(=O)c4cccnc4)cc3)CC2)cc1`, for which the Potency entry was “inactive” and the cell number change was 4.57%.
Regarding `COc1cc2c(cc1OC)C(=O)N1[C@H]3c4cc(Cl)ccc4OC[C@@H]3[C@H](c3ccccc3)[C@]1(C)C(=O)N2`, the Potency was 2.06 µM (active) and the cell number change was -5.54%.
Consider `COc1ccc(C2C3=C(CC(C)(C)CC3=O)N(CC(=O)O)C3=C2C(=O)CC(C)(C)C3)cc1OC`, for which the Potency entry is “inactive” and the cell number change is -17.9%.
On the same counts, the results for `COCCCn1c(=O)c2sccc2n2c(CCCC(=O)NCc3ccccc3)nnc12` are “inactive” and 12.6%.
On the same counts, the results for `Cc1nc(N)nc(Nc2ccc(Cl)cc2)c1Br` are “inactive” and 17.2%.
The like results for `CC1=C(C(=O)OCc2ccccc2)C(c2cccc([N+](=O)[O-])c2)NC(=O)N1` (configuration not stated) were, in that order, “inactive” and 10.6%.
For the compound `CCN(CC)C(=O)COC(=O)c1ccc(O)cc1`, the Potency was 20.6 µM (active) and the cell number change is 4.39%.
Regarding `O=C(c1c[nH]c(C(=O)C(Cl)(Cl)Cl)c1)c1ccccc1Br`, the Potency result is “inactive” and the cell number change is 7.04%.
On the same counts, the results for `Cc1cc(C)c(C)c(OCCN2CCOCC2)c1` are “inactive” and -23.8%.
The like results for `CCOC(=O)CSc1ncnc2c1cnn2-c1ccccc1` were, in that order, “inactive” and -3.98%.
On the same counts, the results for `CCO[C@@H]1OC(C(=O)N2CCN(Cc3ccc4c(c3)OCO4)CC2)=C[C@H](c2csc3ccccc23)[C@H]1CCCO` are “inactive” and -13%.
In the case of `CC(=O)c1c(C)n(CC(=O)NCc2ccc3c(c2)OCO3)c2ccccc12`, the Potency entry is “inactive”.
Turning to `CS(=O)(=O)c1ccc2nc(NC(=O)Nc3cccc(Cl)c3)sc2c1`, the Potency is 16.4 µM (active) and the cell number change was 10.2%.
On the same counts, the results for `CCOC(=O)COc1ccc(S(=O)(=O)Nc2ccc(C)cc2)cc1` are “inactive” and 11.3%.
On the same counts, the results for `CSc1nsc(SCC(=O)N2CCc3ccccc32)n1` are “inactive” and -10.2%.
Regarding `O=C(CCN1C(=O)/C(=C/c2ccccc2F)SC1=S)NC1C=CS(=O)(=O)C1` (configuration not stated), the Potency entry is “inactive”.
As for `O=C(CCSc1nc(-c2ccc3c(c2)OCO3)cc(C(F)(F)F)n1)NCc1ccccc1`, the Potency result was “inactive” and the cell number change was found to be -16.9%.
Consider `CCOC(=O)c1sc(Nc2cccc(C)c2C)nc1C`, for which the Potency result was “inactive”.
